The values below come from PubChem BioAssay AID463173 (ICCB-Longwood Screening Facility, Harvard Medical School, 2010).

SMILES strings stand for the structures. The campaign covered roughly 52,000 compounds. About 1,700 (3.3%) were called active. The sample as a whole holds a higher share of actives than the screen did. A number with no mark means an inactive call. Cut-off read from the data, not from the text of the source: active = survival mostly below about 52% (no sharp cut-off); inactive = mostly above about 56%.

For the assay, the system named is Wild type. Description: S. aureus survival, RN4220 and DeltatarO strains – OD600, teichoic acid synthesis inhibitors, primary screen (AID 463173). To be noted: S. aureus RN4220 wild type/DeltatarO growth, OD600, 18 h, hits give low values, screened at 18.75 µg/mL (by protocol).
As for `Cc1ccc2ccc3cc(C(=O)N4CCN(c5ccccc5F)CC4)nc3c2[nH]1`, the survival was 78%.

As for `Cc1ccccc1-c1nc(CS(=O)(=O)CC(=O)NCCCc2ccccc2)c(C)o1`, the survival was 138%.

Consider `Cc1cccc(S(=O)(=O)Nc2cccc(-c3ccc(N4CCCCC4)nn3)c2)c1`, for which the survival is 69%.

Regarding `Cc1ccc(CNC(=O)CSc2n[nH]c(-c3ccc(F)cc3)n2)cc1`, the survival is 124%.

For `O=C(Nc1nnc(S(=O)(=O)N2CCCCCC2)s1)c1ccccc1`, the survival is 48%.

In the case of `COCCCNC(=O)c1c(C)nn(-c2ccc(F)cc2)c1-n1cccc1`, the survival is 77%.

For the compound `Clc1ccc(CCNC(c2nnc(-c3ccccc3)o2)c2ccccc2Cl)cc1` (stereo unspecified), the survival is 3% (active).

`COc1ccccc1-c1c(C)nn2c(N3CCN(c4ccc(F)cc4)CC3)cc(C)nc12`: the survival is 88%.

Regarding `COc1ccccc1N1CCN(CC(=O)N2CCCC2)CC1`, the survival was 94%.

Turning to `Cc1ccc(Sc2ccc(N3CCCC(C(=O)Nc4ccc(Cl)cc4)C3)nn2)cc1` (stereo unspecified), the survival is 71%.

In the case of `Cc1ccc(C(=O)Nc2ccccc2C(=O)OCc2cc(=O)n3nc(C4CC4)sc3n2)cc1`, the survival is 87%.

On to `CCc1nc2ccccc2n1CCCCOc1ccc(Cl)cc1`, for which the survival is 2% (active).

`Cn1cc(CN(C(=O)Nc2ccccc2)C2CCCCC2)c2ccccc21`: the survival is -1% (active).

As to `Cc1ccccc1OCc1nc2ccccc2n1Cc1ccccc1Cl`, the survival is 0% (active).

Consider `COc1ccccc1N1CCN(CC(O)COc2ccc(C)cc2C(C)(C)C)CC1` (stereo unspecified), for which the survival was 2% (active).

On to `Cc1ccc2oc(-c3cc(NC(=O)c4oc5ccccc5c4C)ccc3Cl)nc2c1`, for which the survival was 81%.

On to `Cc1ccc(OCCCCn2c(-c3ccc(Cl)cc3)nc3ccccc3c2=O)cc1`, for which the survival was 67%.

`Cc1ccc(Nc2ncnc3c2nc2n3CCCC2)c(Br)c1`: the survival was 111%.

On to `CS(=O)(=O)N(CC(=O)N1CCCC1)c1cccc(Cl)c1Cl`, for which the survival was 97%.

Take `CCOC(=O)c1cnc2ccc(OC(F)(F)F)cc2c1Nc1ccccc1C(=O)O`: the survival is 52%.

In the case of `CC(C)(C)OC(=O)N1CCC(c2c(C(=O)N3CCN(c4ccccn4)CC3)cnn2-c2ccc(F)cc2F)CC1`, the survival was 71%.

Regarding `COc1cc(NC(=O)CNC(=O)Cn2ccc3ccccc3c2=O)cc(OC)c1OC`, the survival was 130%.

Turning to `CCOc1ccc2nc(NCCCNC(=O)C3CCCO3)c(C#N)cc2c1` (stereo unspecified), the survival is 105%.

Consider `CCOC(=O)c1c(NC(=O)CCCOc2ccccc2C)sc2c1CCC(C)C2` (stereo unspecified), for which the survival was 6% (active).

For the compound `COc1cc(O)ccc1-c1nc2cc(C)ccn2c1Nc1ccccc1C`, the survival is 73%.

As for `Cc1cc(C)c(S(=O)(=O)NCC(c2ccco2)N2CCN(c3ccccc3)CC2)c(C)c1` (stereo unspecified), the survival was 85%.

Consider `CCOc1ccccc1NC(=O)Cn1c(=O)ccc2cc(S(=O)(=O)N3CCCC3)ccc21`, for which the survival is -3% (active).

On to `CC(C)c1ccc(C2=CC(c3cccc(Cl)c3)n3ncnc3N2)cc1` (stereo unspecified), for which the survival is -3% (active).

`CCc1nn(CC(=O)NC2CC2)c(=O)c2cc3ccccc3n12`: the survival was 121%.

On to `Cc1ccc(NS(=O)(=O)c2ccc3c(c2)NC(=O)CCS3)c(Br)c1`, for which the survival is -3% (active).

As to `Cc1ccc2nc(N3CCC(C(=O)N4CCN(c5cccc(C)c5C)CC4)CC3)[nH]c2c1`, the survival was 76%.

Regarding `Cc1ccc(-c2noc(CN(C(=O)c3ccc(C(C)(C)C)cc3)C(C)C)n2)cc1`, the survival is -1% (active).

As to `O=C(NCCO)C(=O)NCC(c1ccc2c(c1)OCO2)N1CCOCC1` (stereo unspecified), the survival was 59%.

For the compound `Cc1ccc(C(=O)NCCc2csc(-c3cccc(F)c3)n2)cc1C`, the survival is 78%.

For `Cc1ccc(CCNC(=O)C2COc3ccccc3C2)cc1` (stereo unspecified), the survival is 88%.

For the compound `COc1cc2nc(C3CCC3)n(NC(=O)c3ccccc3C)c(=O)c2cc1OC`, the survival was 115%.

Take `CC1(C)Oc2ccc(C(=O)N3CCCC3)cc2N(CC(=O)N2CCCCC2)C1=O`: the survival was 101%.

Turning to `CC(C)C(=O)Nc1nnc(SCc2cc(=O)n3ccccc3n2)s1`, the survival is 117%.

Turning to `Cc1ccc(-c2nc3ccccc3o2)cc1NC(=O)c1cccc2c(Cl)cccc12`, the survival was 62%.

For `CCOC(=O)/C(C#N)=C/c1ccc(-c2ccccc2)o1`, the survival was 81%.

For `O=C(COc1ccc(Cl)cc1)Nc1ccc(O)c(-c2nc3ccccc3s2)c1`, the survival was 69%.

`COC(=O)c1cccnc1-n1c(=O)c2cccnc2n(CC(=O)Nc2ccccc2F)c1=O`: the survival is 84%.

Turning to `COc1ccc(C2=NS(=O)(=O)N(C)C(C(=O)Nc3ccc(OC(F)(F)F)cc3)=C2)cc1`, the survival is 55%.

As to `CCOC(=O)c1ccc(NC(=O)CCCn2c(=O)c3cccn3c3ccccc32)cc1`, the survival is 78%.

`CCOc1ccccc1N1CC(c2nc3ccccc3n2CCCOc2ccccc2OC)CC1=O` (stereo unspecified): the survival was 79%.

Regarding `O=C(/C=C/c1cn(CC(O)CN2CCc3ccccc32)c2ccccc12)c1ccc(Br)cc1` (stereo unspecified), the survival was 70%.

On to `Cc1ccc(-n2ncc3c(NCCc4ccccc4)ncnc32)cc1Cl`, for which the survival is 65%.

Regarding `O=C(NCc1ccc(F)cc1)c1cc2c(s1)-c1ccccc1SC2`, the survival is 50%.

With `COc1ccc(-c2nc3ccccc3o2)cc1NC(=O)c1ccc(OCC(C)C)cc1`, the survival was 55%.

Turning to `Cc1cccc(C)c1-n1ncc(C(=O)NCCN2CCN(C)CC2)c1C1CCN(C(=O)OC(C)(C)C)CC1`, the survival is 0% (active).

For `Cc1ccc(S(=O)(=O)NCCc2cn3ccsc3n2)cc1`, the survival is 57%.

`CC(=O)c1cc2c(cc1N/C(=N/S(=O)(=O)c1ccccc1)c1ccc(Cl)cc1)OCO2`: the survival is -2% (active).

As for `CCN(c1cccc(C)c1)S(=O)(=O)c1cc(Br)cc2c1N(C(C)=O)C(C)C2` (stereo unspecified), the survival was 75%.

As for `CNC(=O)Nc1ccc2nc(C)sc2c1`, the survival is 112%.

With `CCOc1ccc(-c2nnc(Nc3ccc(S(N)(=O)=O)cc3)c3ccccc23)cc1`, the survival is 88%.

Take `CCC(CO)Nc1ncnc2c1cnn2-c1ccc(C)cc1` (stereo unspecified): the survival is -6% (active).

For the compound `COc1ccc(Cn2nnc3c(=O)[nH]c(C4CCN(C(=O)c5ccc(C)cc5)CC4)nc32)cc1OC`, the survival is 53%.

As to `Cc1ccc(-n2ncc3c(NCCc4ccccc4)ncnc32)cc1`, the survival was 76%.

Regarding `CN(C)CCCNc1cc(N2CCN(C3CCCCC3)CC2)c2noc3c2c1C(=O)c1ccccc1-3`, the survival is 72%.

With `Cc1oc(-c2ccc(Cl)cc2)nc1CN1CCCC(C(=O)NCc2ccc(Cl)cc2)C1` (stereo unspecified), the survival is 85%.

On to `CCCCC(=O)N1c2ccccc2C(C)(c2ccccc2)CC1(C)C` (stereo unspecified), for which the survival was -2% (active).

For `O=c1c(=O)n(-c2ccccc2)ccn1Cc1cccc(C(F)(F)F)c1`, the survival is 108%.

As to `O=C(CN1CCCC1)Nc1nc(-c2ccc3c(c2)CCN3C(=O)C2CC2)cs1`, the survival was 116%.

With `CCC(=O)N1CCc2cc(Br)cc(S(=O)(=O)N3CCCC(C(=O)Nc4ccc(C(C)C)cc4)C3)c21` (stereo unspecified), the survival is 106%.

Consider `O=C(Nc1c(C(=O)N2CCN(c3ccccc3F)CC2)oc2ccccc12)c1ccco1`, for which the survival was 69%.

As to `CCCCOc1ccc(CN2C(=O)C(=O)c3cc(C)ccc32)cc1OC`, the survival is 87%.

`CCSc1oc(-c2ccco2)nc1S(=O)(=O)c1ccc(Br)cc1`: the survival is 65%.

Regarding `COc1ccc(Cl)cc1-n1nnc(-c2nc(-c3ccc4c(c3)OCO4)no2)c1C`, the survival was 71%.

Take `COc1ccc(-c2noc(=O)n2Cc2ccccc2)cc1`: the survival was 128%.

Regarding `CCC(=O)C1=C(c2ccccc2)N(C(=O)CC)n2c(nnc2C2CCCCC2)S1`, the survival was 14% (active).

In the case of `CCOC(=O)c1ccc(NC(=O)C2CCCN(c3ccc(Sc4ccc(C)cc4)nn3)C2)cc1` (stereo unspecified), the survival was 80%.

Turning to `CCOc1cc(Cn2c(-c3ccc(O)c(OCC)c3)nc3ccccc32)ccc1O`, the survival was 80%.

Take `Clc1ccc2nc(-c3ccc(Br)o3)c(Nc3ccc4c(c3)OCCO4)n2c1`: the survival was 93%.

Consider `Cn1c(-c2ccc(NC(=O)c3ccccc3)cc2)n[nH]c1=S`, for which the survival is 113%.

For the compound `CCN(CCCNC(=O)c1nn(-c2ccc(C)cc2)c(=O)c2c1c1ccccc1n2C)c1ccccc1`, the survival is 82%.

With `Cc1ccc(N2CC(NC(=O)CCCc3ccccc3)CC2=O)cc1` (stereo unspecified), the survival was 53%.

For `CC(=O)Nc1ccc(NC(=O)CSc2nccn2Cc2ccc3c(c2)OCO3)cc1`, the survival was 72%.

Turning to `COc1ccc(C(=O)Nc2cc(-c3nc4ccccc4s3)ccc2OC)cc1`, the survival was 5% (active).

On to `COc1ccc(OC)c(CNc2nc3ccc(C)cc3n3nnnc23)c1`, for which the survival was 85%.

As for `Cc1ccc(-n2ncc3c(NCCCc4ccccc4)ncnc32)cc1`, the survival is 69%.

Regarding `CCCCN(c1ccccc1)c1ncnc2c1cnn2-c1cccc(C)c1`, the survival is 68%.

With `CCOC(=O)c1cnc2ccc(OCC)cc2c1N1CCN(c2ccccc2F)CC1`, the survival is -12% (active).

As to `CC(C)(C)NC(=O)CSc1nc(-c2ccc(F)cc2)cc(C(F)(F)F)n1`, the survival was 78%.

As to `CCc1ccc(C2=C(C)C(N3CCC(C(=O)NCc4ccccc4)CC3)=NS2(=O)=O)cc1`, the survival is 67%.

Regarding `Cc1nc2ccc(S(=O)(=O)NC(C(=O)NCc3ccc(Cl)cc3)C(C)C)cc2s1` (stereo unspecified), the survival is 133%.

Consider `O=C(NC1CCCC1)c1c[nH]c2ccc(S(=O)(=O)Nc3cccc(C(F)(F)F)c3)cc2c1=O`, for which the survival was 11% (active).

As for `CCOc1cc(CNc2ccc(O)cc2)cc(Cl)c1OCc1ccccc1`, the survival is -5% (active).

On to `Cc1ccccc1OCC(=O)OCc1cc(=O)n2ccsc2n1`, for which the survival is 82%.

On to `Cc1cc(NCCN(C)C)c2ccccc2n1`, for which the survival is 106%.

For `CNC(=O)Cn1c(=O)c2cccn2c2ccc(F)cc21`, the survival is 85%.

`Cc1ccc(NC(=O)Cn2c(=O)n(Cc3nc(C)no3)c(=O)c3cc4c(cc32)OCO4)cc1`: the survival was 90%.

With `COc1ccc(OCCCn2c(C)nc3cc(C)c(C)cc32)cc1`, the survival is 67%.

Turning to `Cc1cc(C)c(Cn2c(C3CC(=O)N(c4ccc(F)cc4)C3)nc3ccccc32)c(C)c1` (stereo unspecified), the survival was 86%.

Regarding `CCOC(=O)c1cnc2ccc(OC)cc2c1Nc1ccc(OCc2ccccc2Cl)cc1`, the survival is 6% (active).

Regarding `CCCCC(=O)OC1=C(C(=O)c2ccccc2)N(C)S(=O)(=O)c2ccccc21`, the survival is 108%.

In the case of `O=C(CNc1ccccc1Cl)N/N=C1\CCCc2ccccc21`, the survival was 105%.
